Experimental data: PubChem BioAssay (NCI)
The panel holds about 83,000 compounds, 20% with a hit somewhere; the sample as a whole holds those more often.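 A percent growth of 40 corresponds to 60% growth inhibition; 0 means no net growth; -100 means all cells died. Active threshold: below 10.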 Unmarked numbers belong to inactive results. Active and inactive are the calls of the source.

Tests used:
Experiment in all cases: NCI-60 one-dose screen, 48 h (100 = growth as untreated, 0 = no growth, -100 = all killed)
Settings in all cases: 10 µM unless noted
NCI-H23 lung = tested on: NCI-H23 lung
NCI-H226 lung = tested on: NCI-H226 lung
NCI-H322M lung = tested on: NCI-H322M lung
HOP-62 NSCLC = tested on: HOP-62 NSCLC
NCI-H460 lung = tested on: NCI-H460 lung
HOP-92 NSCLC = tested on: HOP-92 NSCLC
NCI-H522 lung = tested on: NCI-H522 lung
A549/ATCC NSCLC = tested on: A549/ATCC NSCLC
786-0 renal = tested on: 786-0 renal
COLO 205 colon = tested on: COLO 205 colon
DU-145 prostate = tested on: DU-145 prostate
K-562 leukemia = tested on: K-562 leukemia
MALME-3M melanoma = tested on: MALME-3M melanoma
MDA-MB-231 breast = tested on: MDA-MB-231 breast
RXF 393 renal = tested on: RXF 393 renal
SF-268 CNS = tested on: SF-268 CNS
SF-295 CNS = tested on: SF-295 CNS
SF-539 CNS = tested on: SF-539 CNS
UACC-257 melanoma = tested on: UACC-257 melanoma
M14 melanoma = tested on: M14 melanoma

| Compound | growth (NCI-H23 lung) | growth (NCI-H226 lung) | growth (NCI-H322M lung) | growth (HOP-62 NSCLC) | growth (NCI-H460 lung) | growth (HOP-92 NSCLC) | growth (NCI-H522 lung) | growth (A549/ATCC NSCLC) | growth (786-0 renal) | growth (COLO 205 colon) | growth (DU-145 prostate) | growth (K-562 leukemia) | growth (MALME-3M melanoma) | growth (MDA-MB-231 breast) | growth (RXF 393 renal) | growth (SF-268 CNS) | growth (SF-295 CNS) | growth (SF-539 CNS) | growth (UACC-257 melanoma) | growth (M14 melanoma) |
| --- | --- | --- | --- | --- | --- | --- | --- | --- | --- | --- | --- | --- | --- | --- | --- | --- | --- | --- | --- | --- |
| Cn1c(=O)c2c(nc(NC3=NS(=O)(=O)c4ccccc43)n2Cc2ccccc2)n(C)c1=O | 92.5% | 88.5% | 101% | 93.4% | 102% | 94% | 94.1% | 102% | 101% | 120% | 108% | 104% | 109% | 90.4% | 78.3% | 96.7% | 103% | 100% | 109% | 106% |
| COC(=O)/C=C1/SC(=Nc2cccc(Cl)c2)N(CCc2c[nH]c3ccc(O)cc23)C1=O | 51.1% | 81.3% | 98.6% | 15.4% | 37% | 40.7% | 11% | 78.9% | 19.1% | 90.3% | 14.4% | 5.71% (active) | 42.6% | 29.1% | 10.7% | 25.3% | 64.2% | 0.787% (active) | 31.9% | 13% |
| COc1ccc2nc3ccccc3c(NCc3ccccc3)c2c1 | 21.5% | 34.4% | 29.5% | 33.6% | 6.31% (active) | -13.4% (active) | 34.6% | 18.2% | 22.3% | -19.1% (active) | 22.5% | 5.75% (active) | 22.5% | 27.8% | 5.86% (active) | 44.2% | 19.7% | 11.8% | 27.1% | 26% |
| CS(=O)(=O)Cc1cnc(C2OCCO2)s1 | 107% | 96.4% | 100% | 113% | 112% | 82.4% | 88.7% | 94.8% | 104% | 116% | 106% | 125% | 92.7% | 109% | 116% | 93.1% | 98% | 94.7% | 98.8% | 99.9% |
| CCN(CC)c1ccc(/C=N/NC(=O)c2ccc(Nc3ccnc(C(F)(F)F)c3)cc2)c(O)c1 | 31% | -3.5% (active) | 15.3% | 25.6% | -4.66% (active) | 42.4% | 49.7% | 33.4% | -16.2% (active) | -18% (active) | 30.6% | 87.2% | 14.4% | 24.4% | -0.93% (active) | 18.5% | 7.62% (active) | -46.4% (active) | 49% | 19.3% |
| C=C1C(=O)O[C@H]2[C@H]1CC/C(Cn1cc(-c3cc(C(F)(F)F)cc(C(F)(F)F)c3)nn1)=C\CC[C@@]1(C)O[C@@H]21 | -58.6% (active) | -54.5% (active) | -24.4% (active) | -78.6% (active) | -59.2% (active) | -95.1% (active) | -76.7% (active) | -85.3% (active) | -86.5% (active) | -60.4% (active) | -90% (active) | -37.6% (active) | -88.5% (active) | -75.7% (active) | -90.9% (active) | -78.7% (active) | -67.4% (active) | -92.2% (active) | -85.3% (active) | -70.3% (active) |
| N=C(N)c1ccc(-c2ccc(-c3ccc(F)cc3)s2)s1 | -62.6% (active) | 90.4% | -29.7% (active) | 57% | -64.9% (active) | 28.5% | -72% (active) | -65.8% (active) | -57.5% (active) | -80.6% (active) | -86.3% (active) | -61.4% (active) | 76.9% | -54.4% (active) | -69.1% (active) | -19.5% (active) | -76.4% (active) | -29% (active) | -50.2% (active) | -45.5% (active) |
| O=c1ccc2nc(C(F)(F)F)nn(-c3ccccc3)c-2c1 | 67.7% | 77.7% | 99.8% | 69% | 97.3% | 35.2% | -56% (active) | 93% | 22.2% | -70.7% (active) | 40.5% | -35.1% (active) | -41.7% (active) | 61% | -20.5% (active) | 77.4% | 91.9% | 92.8% | 35.6% | 62.1% |
| CCc1ccc(CCC(=O)Nc2ncc(Cc3ccc(Cl)cc3)s2)o1 | 54.9% | 61.8% | 52% | 30.9% | 6.53% (active) | 69.8% | -3.33% (active) | 29.6% | 41.2% | 12.3% | 14.4% | 10.9% | 46.4% | 60.7% | -12.8% (active) | 58.4% | 17% | 2.47% (active) | 56.6% | 8.78% (active) |
| CCC/C(=N\NC(N)=O)C(OC)OC | 99.9% | 108% | 109% | 109% | 109% | 68.4% | 79.9% | 93.6% | 99.4% | 110% | 96.2% | 118% | 99.5% | 85.8% | 102% | 98.9% | 112% | 89.2% | 103% | 96.9% |
| CCOc1ccc(/C=N\N=C\c2ccc(OCC)cc2)cc1 | 79.5% | 89.1% | 99.1% | 93% | 51.7% | 84.4% | 51.9% | 94.2% | 105% | 96.6% | 17% | 86.7% | 115% | 83.6% | 84.9% | 94% | 95.9% | 96.4% | 99% | 85.3% |
| Cc1cscc(C)c1=S | 77.2% | 103% | 87% | 99.6% | 48.7% | 108% | 50.8% | 88.1% | 103% | 96.2% | 4.23% (active) | 96% | 96.1% | 97.8% | 71.2% | 95.7% | 76% | 96.9% | 89% | 93.1% |
| CN1CCN(c2ccc(NC(=O)c3cncnc3Nc3ccc4c(ccn4Cc4cccc(F)c4)c3)cc2)CC1 | 72.6% | 85.5% | 92.9% | 8.44% (active) | 30.7% | 59.9% | 75.6% | 43.2% | -38.4% (active) | -34% (active) | 54% | 2.74% (active) | -82.6% (active) | 11.9% | 31% | 71% | 80.8% | 45% | 65.4% | -59.3% (active) |
| C#CCOc1cccc(-c2ncc3cc(NC(=O)CCl)ccc3n2)c1 | -13.8% (active) | 2.41% (active) | 69.4% | -5.99% (active) | 27.8% | 14.2% | -72.2% (active) | 73.4% | -81.4% (active) | -77.7% (active) | -73.1% (active) | 2.16% (active) | -69% (active) | -10.3% (active) | -86.3% (active) | -41.8% (active) | 69.4% | -25.9% (active) | 62% | -45.9% (active) |
| O=C(c1ccc(F)c(Cl)c1)N1c2ccccc2Sc2ccccc21 | 78.5% | 77.3% | 102% | 76.6% | 99.5% | 37% | 42.5% | 65.6% | 79.8% | 44.7% | 90.3% | 21.5% | 64.1% | 61% | 70.8% | 66.8% | 64.3% | 62.3% | 61% | 53.1% |
| Clc1ccc(-c2cn3ccsc3n2)c(Cl)c1Cl | 89.8% | 84.6% | 118% | 84.9% | 105% | 58.8% | 81.3% | 97.5% | 103% | 94.9% | 76.2% | 73.1% | 117% | 76.1% | 95.2% | 102% | 91.8% | 88% | 87.7% | 98.7% |
